Experimental findings from the supplement of paper PMC6555819 are described below.

For the assay, the system named is LXRa:RXRa (NR concentration 270 nM, RXRa partner concentration 90 nM). In words: PBM binding z-score (relative to random genomic background probes); higher = stronger binding; sequences stand for … in GC…GCGATTGACAGCGTAGAATGAAGG
The procedure, abridged:
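Binding z-scores take random background probes as their reference. They come from custom Agilent 4×180K protein-binding microarrays incubated 1 h with ligand-free nuclear receptor dimers, with antibodies against each partner (one per run) detecting binding. Scanned fluorescence was regression-normalized.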
In turn, AAATGTAGGTTATCGGGTCATTCAGTTTGCGCAT came in with a PBM binding z-score of 3.09.
The result for TCTTGTAGATCAACAGGAGGTAAAGAAAGATCGA reads -0.0725; that for CCTTACGGGTCACGAGGTTATGGCACGACGAGCG, 4.39; that for CCTCGGAGGACAGAAGATCAGAGCTGTCCGCTTT, -0.485.
The figure for TTACCAAGGCGAGCTGAGGTCGTTGATCCAACTC is 0.298; for TCTAGTAGATCAGCAGGTTAAGAAAGCTGGCCAA it is 0.127.
The result for GCGACTGGGGCATCAGCAGGTTACGATAACTTAA reads -0.214; that for CGAACTAGGTCATCCAGGACAGTAAATACATTGA, 2.79; that for ACTATTAGTTGAGACGAAGGCAACCGATAGGTTG, -0.372.
For TCGAGTTGGTTAGTCGGGGCATTCAGCCAACATA, the PBM binding z-score is -0.0453.
The result for TAGCCTAGGTCATTCAGGGGCCTGTATAGAAAGC reads 3.47; that for TAGCCAAGGTCATGGGCCAGTATACCACGCGAAC, 5.41.
The result for TCTAGTTGGGCACGGAGGTCACACACGACGGGTA reads 2.91.
The result for ATCTCTAGGTAAAGTACAGTGAAAGATCGATAGA reads 0.617; that for GTACCAAGATGAATAGGTCGTTGATGAGTAGGCG, -0.137.
For the sequence CGAACTAGGTCCGAACAGGACAGTGAAGGATGAT, the PBM binding z-score was -0.905.
Take CTCGAAAGGTCGTTCTCAGGTGAGTATACCAAAC: the PBM binding z-score amounted to 4.19.
The result for CAAACTAAGTCAAGGTCAAAGTCGGTTTGTGCCA reads 5.29; that for GTTGCTAGGTCAGGTTGGTCAGCTAACGGGTACG, 1.32.
The result for CCAACGAGGGCATGAGTTGATAGCAAATGCCGAT reads 0.134; that for TCTTGTAGATCGGCAGGTTAAGAAAGCTGGCCAA, 0.472.
The result for TCGAGTAGGTTAGGGGCATTCAAAATGGCGTCGA reads 0.524.
